According to PMC8222333, “AsCas12a ultra nuclease facilitates the rapid generation of therapeutic cell medicines”:
Changes are numbered by the printed parent chain.

B1: TCTC (dsDNA)
DNA 1: GCTATCTAGTGCTCAGTACGCACTGTCTCAGGAAACTTCTGGCAGGACCAGGTCATGAGATCGGAAGAGCACACGTCTGAACTCCAGTCA
DNA 2: TGACTGGAGTTCAGACGTGTGCTCTTCCGATCTCATGACCTGGTCCTGCCAGAAGTTTCCTGAGACAGTGCGTACTGAGCACTAGATAGC
RNA: AAUUUCUACUCUUGUAGAUAGGAAACUUCUGGCAGGACC
B2: TTGC (dsDNA)
DNA 1: B1 DNA 1 with C27T, T28G
DNA 2: B1 DNA 2 with A63C, G64A
RNA: B1 RNA
B3: TTCC (dsDNA)
DNA 1: B1 DNA 1 with C27T, T28C
DNA 2: B1 DNA 2 with A63G, G64A
RNA: B1 RNA
B4: TTTG (dsDNA)
DNA 1: B1 DNA 1 with C27T, C29G
DNA 2: B1 DNA 2 with G62C, G64A
RNA: B1 RNA
B5: TTCA (dsDNA)
DNA 1: B1 DNA 1 with C27T, T28C, C29A
DNA 2: B1 DNA 2 with G62T, A63G, G64A
RNA: B1 RNA
B6: TTCT (dsDNA)
DNA 1: B1 DNA 1 with C27T, T28C, C29T
DNA 2: B1 DNA 2 with G62A, A63G, G64A
RNA: B1 RNA
B7: TTAA (dsDNA)
DNA 1: B1 DNA 1 with C27T, T28A, C29A
DNA 2: B1 DNA 2 with G62T, A63T, G64A
RNA: B1 RNA
B8: TTAC (dsDNA)
DNA 1: B1 DNA 1 with C27T, T28A
DNA 2: B1 DNA 2 with A63T, G64A
RNA: B1 RNA
B9: TCTG (dsDNA)
DNA 1: B1 DNA 1 with C29G
DNA 2: B1 DNA 2 with G62C
RNA: B1 RNA
B10: TGTA (dsDNA)
DNA 1: B1 DNA 1 with C27G, C29A
DNA 2: B1 DNA 2 with G62T, G64C
RNA: B1 RNA
B11: TGTC (dsDNA)
DNA 1: B1 DNA 1 with C27G
DNA 2: B1 DNA 2 with G64C
RNA: B1 RNA
B12: TTTC (dsDNA)
DNA 1: B1 DNA 1 with C27T
DNA 2: B1 DNA 2 with G64A
RNA: B1 RNA
B13: TTGA (dsDNA)
DNA 1: B1 DNA 1 with C27T, T28G, C29A
DNA 2: B1 DNA 2 with G62T, A63C, G64A
RNA: B1 RNA

How the values were obtained:
dAsCas12a WT = dAsCas12a WT (Acidaminococcus sp., UniProt U2UMQ6 1-1307, D908A;E993A;D1235A); assay: Spec-seq (native PAGE EMSA with sequencing of bound and unbound); 25 mM Tris-HCl pH 7.4, 150 mM KCl, 5 mM MgCl2, 10% glycerol, 1 mM DTT, 40 ng/uL salmon sperm DNA; 400 nM Cas12a, 480 nM crRNA, 50 nM library, 37 C 1 h; native P; high values mean tight binding
dAsCas12a Ultra = dAsCas12a Ultra (Acidaminococcus sp., UniProt U2UMQ6 1-1307, M537R;F870L;D908A;E993A;D1235A); assay: Spec-seq (native PAGE EMSA with sequencing of bound and unbound); 25 mM Tris-HCl pH 7.4, 150 mM KCl, 5 mM MgCl2, 10% glycerol, 1 mM DTT, 40 ng/uL salmon sperm DNA; 400 nM Cas12a, 480 nM crRNA, 50 nM library, 37 C 1 h; native PAGE at room temperature; high values mean tight binding; details: protein: recombinant
dAsCas12a E174R = dAsCas12a E174R (Acidaminococcus sp., UniProt U2UMQ6 1-1307, E174R;D908A;E993A;D1235A); assay: as above; details: protein: recombinant;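 further: relative affinity from the bound to unbound sequence frequency ratio in Spec-seq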
dAsCas12a S542R = dAsCas12a S542R (Acidaminococcus sp., UniProt U2UMQ6 1-1307, S542R;D908A;E993A;D1235A); assay: as above; details: protein: recombinant;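 further: relative affinity from the bound to unbound sequence frequency ratio in Spec-seq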
dAsCas12a K548R = dAsCas12a K548R (Acidaminococcus sp., UniProt U2UMQ6 1-1307, K548R;D908A;E993A;D1235A); assay: as above; details: protein: recombinant
d-enCas12a = d-enCas12a (Acidaminococcus sp., UniProt U2UMQ6 1-1307, E174R;S542R;K548R;D908A;E993A;D1235A); assay: as above; details: protein: recombinant
d-enCas12a-Ultra = d-enCas12a-Ultra (Acidaminococcus sp., UniProt U2UMQ6 1-1307, E174R;S542R;K548R;M537R;F870L;D908A;E993A;D1235A); assay: as above; details: protein: recombinant;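 further: relative affinity from the bound to unbound sequence frequency ratio in Spec-seq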

| Binder | binding signal (dAsCas12a WT) [lnKA] | binding signal (dAsCas12a Ultra) [lnKA] | binding signal (dAsCas12a E174R) [lnKA] | binding signal (dAsCas12a S542R) [lnKA] | binding signal (dAsCas12a K548R) [lnKA] | binding signal (d-enCas12a) [lnKA] | binding signal (d-enCas12a-Ultra) [lnKA] |
| --- | --- | --- | --- | --- | --- | --- | --- |
| B1 | -5.94 | -3.61 | -3.18 | -4.47 | -8.65 | -3.15 | -0.761 |
| B2 | -8.28 | -6.02 | -6.51 | -6.74 | -7.43 | -2.75 | -0.707 |
| B3 | -7.28 | -4.81 | -4.78 | -1.16 | -6.53 | -0.274 | -0.0946 |
| B4 | -1.4 | -0.474 | -0.628 | -0.333 | -0.458 | -0.151 | -0.067 |
| B5 | -7.22 | -4.73 | -3.99 | -1.85 | -6.86 | -0.506 | -0.166 |
| B6 | -8.65 | -6.53 | -6.23 | -3.26 | -8.32 | -0.829 | -0.251 |
| B7 | -8.61 | -7.33 | -7.28 | -6.82 | -8.66 | -3.79 | -1.68 |
| B8 | -8.99 | -7.13 | -6.79 | -6.51 | -8.18 | -1.59 | -0.507 |
| B9 | -6.99 | -4.53 | -4.57 | -5.38 | – | -4.86 | -1.79 |
| B10 | -7.99 | -6.4 | -6.64 | -6.54 | -7.23 | -0.876 | -0.296 |
| B11 | -8.93 | -7.57 | -7.56 | -7.52 | -6.58 | -0.999 | -0.323 |
| B12 | 0.0688 | -0.0656 | -0.339 | -0.143 | 0.462 | 0.00167 | 0.033 |
| B13 | -8.14 | -6.6 | -7.49 | -6.46 | -8.53 | -4.32 | -2.04 |
